Ba/F3 V617F tox: lowers viability of Ba/F3 cells expressing EpoR and JAK2V617F; hit rate 1.1% among 220,000; inhibition, % at 5.6 µM; ATP luminescence;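 active = inhibition above the campaign mean plus 3 SD over all tested compounds, cut at about 24% in these data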;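 also: cytokine-independent growth of Ba/F3 cells driven by EpoR plus mutant JAK2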
BaF3 tox: reduces parental Ba/F3 cell viability, JAK2V617F counter-screen; inhibition, % at 5.6 µM; CellTiter-Glo ATP luminescence; hit rate 1.1% among 220,000;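 active = inhibition above a per-campaign cutoff, the mean inhibition of all tested compounds plus 3 SD, cut at about 27% in these data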
APP transl inh: APP translation inhibition; inhibition, % at 2 µM; SH-SY5Y APP 5'UTR-luciferase reporter, luminescence; hit rate 0.82% among 190,000;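 active = inhibition above a set limit, derived from the sample mean plus 3 SD, cut at about 45% in these data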
IEC-6 cytotox: IEC-6 cytotoxicity, counter-screen for KLF5 inhibitors; luminescence viability; inhibition, % at 5 µM; hit rate 0.78% among 290,000; AID 1825; in the data active = inhibition above about 22%
KLF5 inhibitor: kruppel-like factor 5 inhibition; DLD-1 KLF5 promoter-luciferase reporter, luminescence; inhibition, % at 5 µM; hit rate 0.23% among 290,000;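 active = inhibition above a per-plate limit of that plate's mean compound inhibition plus 3 SD, cut at about 60% in these data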;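 also: higher means less KLF5 promoter-driven luciferase light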
aSyn UTR inh: MLPCN primary screen, SNCA 5' untranslated region; hit rate 0.82% among 300,000; inhibition, % (tested at 7.5 µM); AID 1813; alpha-synuclein 5'UTR reporter, inhibitor activity; in the data active = inhibition above about 60%;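 also: H4 neuroglioblastoma cells stably carrying SNCA 5'UTR luciferase fusion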
Hits are given with their value; . = inactive; / = not tested or not shown. Only some compounds are listed: those with a hit (about 2.2% of all), similar ones and a draw of the others.

SMILES | Ba/F3 V617F tox | BaF3 tox | APP transl inh | IEC-6 cytotox | KLF5 inhibitor | aSyn UTR inh
COc1ccc2[nH]c(=O)cc(C(=O)O)c2c1 | . | . | . | . | . | .
O=C(NCCS(=O)(=O)N1CCN(c2ccccc2)CC1)C1CCCC1 | / | / | / | / | / | .
Cc1cccc(OCC(=O)N2CCc3ccccc3C2)c1 | / | / | / | . | . | .
COc1cc(OC)cc(C(=O)N/N=C/c2ccc(OC)c(COc3ccc4ccccc4c3)c2)c1 | . | . | 56 | . | . | .
Cc1cnc(CNC(=O)CC2C(=O)NCCN2Cc2cccc(F)c2F)cn1 (stereo not given) | / | / | / | . | . | .
CN1Cc2c(N3CCOCC3)nc3sc(C(=O)c4ccc(Br)cc4)c(N)c3c2CC1(C)C | . | . | / | . | . | 105
Cc1cccc(N2CCN(C(=O)C3CCN(c4nnc(-n5cccc5)s4)CC3)CC2C)c1 (stereo not given) | . | 45 | . | . | . | .
Cc1ccc(C(=O)Nc2ccccc2C(=O)O)cc1S(=O)(=O)Nc1ccc(Br)cc1 | / | / | / | / | / | .
Cc1cc(NC(c2cccnc2)c2ccc3cccnc3c2O)no1 (stereo not given) | . | . | 54 | . | . | 77
COc1ccc(COc2cc(-c3cccc(OC)c3)nc3ccc(N)cc23)cc1 | 80.7 | 83.7 | 95.6 | . | . | .
COC(=O)C1=C(C)NC(C)=C(C(=O)OC)C1c1cc2cc(C)ccc2[nH]c1=O | . | . | . | . | . | .
COc1ccc(C)cc1N(C(=O)c1ccc(C#N)cc1)C1=NC(C)(C)CS1 | / | / | / | . | . | .
CCOC(=O)c1sc2nc(CSc3ccccc3)nc(N3CCCN(C)CC3)c2c1C | . | . | . | . | . | 78
Cc1ccc(-c2nc(-c3ccccc3)no2)c(Cl)c1 | . | . | . | . | . | 95.5
COc1ccc(C(=O)/C=C/N(C)C)cc1OC | . | . | . | . | . | /
Cc1[nH]c2ccccc2c1C1(O)C(=O)N(Cc2ccc3c(c2)OCO3)c2ccccc21 (stereo not given) | 78 | 85 | . | . | . | .
Cc1nnc(SCCC(=O)Nc2ccccc2Cl)o1 | / | / | / | . | . | .
COC(=O)C1=C(C)C(c2ccc(OC)cc2OC)NC(=O)N1 (stereo not given) | . | . | . | . | . | .
Cc1ccc2c(c1)S/C(=C/c1ccc[n+](C)c1)N2CCO | 88 | 71 | . | . | . | .
CCOC(=O)C(=O)Nc1ccccc1C(=O)NCc1ccccc1 | . | . | . | . | . | .
Cn1c(=O)c2c(nc(NCc3cccnc3)n2Cc2ccc(Cl)cc2)n(C)c1=O | 50 | 52 | . | 23 | . | .
CCS(=O)(=O)c1ccc(OC)c(N=Nc2ccc(O)c3ncccc23)c1 | . | . | 67.4 | . | . | 65.8
CCN(CC)Cc1ccc(NC(=O)c2sc3cc(Cl)ccc3c2Cl)cc1 | . | . | / | . | . | 104
COc1cc(C2C(C#N)=C(N)Oc3cc4c(cc32)OCO4)cc(OC)c1OC (stereo not given) | 93 | 89 | 93 | 85 | 86 | 111
COc1cc(C(=O)Nc2ccc3c(c2)CCN3C(C)=O)cc(OC)c1OC | 78.2 | 79.2 | 81.0 | 40.1 | . | 96.9
SMILES | Ba/F3 V617F tox | BaF3 tox | APP transl inh | IEC-6 cytotox | KLF5 inhibitor | aSyn UTR inh
Cc1nn(Cc2ccc(C(=O)Nc3nccs3)cc2)c(C)c1Cl | 39 | 43 | . | . | . | .
CC12CCC(=O)N1C(C(=O)N1CCN(S(=O)(=O)c3cccc(C(F)(F)F)c3)CC1)CS2 (stereo not given) | / | / | / | / | / | .
CC(Oc1ccccc1F)C(=O)NNC(=O)CC(C)c1ccccc1 (stereo not given) | / | / | / | / | / | .
COCCn1c(C)cc(C(=O)COC(=O)c2cc3c(s2)CCC3)c1C | . | . | . | . | . | .
COc1cc(/C=N/NC(=O)c2nc(-c3ccccc3)n(-c3ccccc3)n2)ccc1O | . | . | . | . | . | .
CC(C)/C=C/CN1CCCC(N2CCN(c3cccc(Cl)c3)CC2)C1 (stereo not given) | / | / | / | . | . | .
CC(Oc1ccc(Cl)cc1Cl)c1nc(-c2ccc(NC(=O)c3cccnc3)cc2)no1 (stereo not given) | . | . | . | . | . | 92
Clc1ccc(-c2c[n+](Cc3ccc(Cl)c(Cl)c3)c3n2CCC3)cc1 | 26 | 39 | . | . | . | /
O=C(COC(=O)CNC(=O)c1ccccc1)Nc1nnc(-c2ccccc2)o1 | / | / | / | / | / | .
C/C(=N\NC(=O)c1cc(C)nc2ccccc12)c1ccc([N+](=O)[O-])cc1 | . | . | . | . | . | .
O=[N+]([O-])c1cccc(-c2nnc(C3CC3)o2)c1 | . | 35 | / | . | . | .
CCOC(=O)CCS(=O)(=O)c1nc(-c2ccccc2)cc(C(F)(F)F)n1 | 39 | . | . | . | . | .
CCc1ccc(C(=O)COC(=O)c2cc([N+](=O)[O-])ccc2N2CCOCC2)cc1 | / | / | / | / | / | .
O=C(COC(=O)CNC(=O)c1ccc(Cl)cc1Cl)NC(=O)NC1CCCCC1 | / | / | / | / | / | .
CC(C)(C)c1cc(C(c2cccnc2)N2CCN(CCO)CC2)cc(C(C)(C)C)c1O (stereo not given) | . | . | 59 | . | . | .
C/C(=C1/SC(N2CCCC2)=NC1=O)c1ccc(Br)cc1 | 33.8 | 27.8 | . | . | . | .
Cc1cccn2cc(COc3cccc([N+](=O)[O-])c3)nc12 | . | . | . | . | . | .
Nc1ccc(Oc2ccccc2-c2ccccc2)cc1 | / | / | / | / | / | 104
Cc1ccc2nc(C)c(C(=O)NN=C3CCN(C)CC3)n2c1 | . | . | 68.1 | . | . | .
CCc1ccc(/C=N/NC(=O)c2cc(-c3ccncc3)nc3ccccc23)s1 | . | . | 91 | . | . | 83
N#Cc1cc2cc3c(cc2nc1SCC(=O)N1CCOCC1)OCCO3 | / | / | / | . | . | 110
O=C1c2ccccc2C(=O)N1CC1=NCCc2ccccc21 | . | 42 | . | . | . | .
Cc1ccc(SSc2cc(C)ccc2N)c(N)c1 | / | / | / | / | / | .
CCOC(=O)c1c(C)nc2ccc(C)cn12 | . | . | . | . | . | .
Cc1ccccc1N(C(=O)c1snc(C(N)=O)c1N)C(C(=O)NCC1CCCO1)c1ccc(F)cc1 (stereo not given) | / | / | / | . | . | .
SMILES | Ba/F3 V617F tox | BaF3 tox | APP transl inh | IEC-6 cytotox | KLF5 inhibitor | aSyn UTR inh
CCCn1c(=O)c2ccccc2n2c(SCC(=O)N3CCc4ccccc4C3)nnc12 | . | . | 60.9 | . | . | .
NC(=O)CCCn1c(C(=O)c2cc(Cl)c(N)c(Cl)c2)c2ccc([N+](=O)[O-])cc2[n+]1[O-] | / | / | / | / | / | 71
O=C(COC(=O)c1ncc(Cl)c(Cl)c1Cl)Nc1cccnc1Cl | / | / | / | / | / | .
CCN(c1ccc(OC)cc1)S(=O)(=O)c1ccc(-c2cc(C)no2)s1 | / | / | / | . | . | .
Cc1nc(NC(C)c2ccccc2)c2oc3ccccc3c2n1 (stereo not given) | . | 35 | . | . | . | .
COc1cc2nc(N(CCCN(C)C)C(=O)c3ccc(S(=O)(=O)N4CCc5ccccc5C4)cc3)sc2cc1OC | / | / | / | / | / | .
C=CCn1c(O)c(N=NC(=S)Nc2cccc(C)c2)c2ccccc21 | . | . | 66 | . | . | 94
CCOC(=O)C(CC)/C(C)=N\NC(=O)c1ccccc1O (stereo not given) | . | . | 52.1 | . | . | 93.5
O=C1N/C(=C\c2nc3ccccc3s2)c2ccccc21 | . | . | / | . | . | .
COc1cc(-c2noc(C)c2C#CCO)cc(OC)c1OC | / | / | / | . | . | .
O=C(CCc1ccccc1)Nc1ncc2c(n1)CCCC2=O | . | . | . | . | . | .
